G9a inh – G9a (human) methyltransferase inhibition | Potency, µM (highest dose often 102 µM), for the others: at the top dose activity, negative = inhibition, actives largely listed as inhibitors | AID 504332 | G9a H3K9 monomethylation, AlphaScreen, 2 h | hit rate 8.8% among 350,000; note: % is set by controls: 0 for no effect and ±100 for the full control effect; nearly all actives have a fitted effect of over 75% in size
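Signal arises when biotinylated H3K9 peptide, once monomethylated, bridges streptavidin donor and antibody-captured acceptor beads. Enzyme at 20 nM was preincubated 15 min with test compounds; peptide 500 nM and SAM 20 uM then reacted for 2 h.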
12-LOX inh – inhibitors of human 12S-lipoxygenase ALOX12 | P18054 | purified 12hLO, xylenol orange hydroperoxide absorbance | Potency, µM (titrated, usually from 108 µM), for inactives: at the top dose activity change, negative = inhibition, hits mostly inhibitors | hit rate 1.1% among 580,000; note: % is set by controls: 0 for no effect and ±100 for the full control effect
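Purified human 12hLO (150 nM final) in 25 mM Hepes, 0.01% Triton X-100, pH 7.0 was preincubated 15 min at room temperature with compound. Then 40 uM arachidonic acid was added, 30 min. Hydroperoxide was read by Fe-XO absorbance ratio 573/405 nm.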
PLK1 PBD block – inhibitors of human PLK1 polo-box domain binding; Plk1 PBD binding of FITC phosphopeptide, fluorescence polarization; Potency, µM, without a hit: max response, negative = inhibition, most hits filed as inhibitors; hit rate 2.8% among 360,000; note: series mostly up to about 57 µM; % is set by controls: 0 for no effect and ±100 for the full control effect; nearly all actives have a fitted effect of over 65% in size
BAZ2B block – BAZ2B (human) inhibition | Q9UIF8 | AlphaScreen BAZ2B-H3K14Ac peptide displacement | Potency, µM (series often up to 114 µM), inactives show top-dose activity change, negative = inhibition, usual class: inhibitors | hit rate 4.4% among 360,000 | AID 504333; note: % is set by controls: 0 for no effect and ±100 for the full control effect; nearly all actives have a fitted effect of over 60% in size
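Inhibition is scored as reduced AlphaScreen emission. The BAZ2B/b-H3(5-23)K14Ac complex (50 nM each) in PBS pH 7.4, 0.01% Tween-20 meets compound (up to 110 uM) for 30 min at RT before bead addition.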
JMJD2A Tudor – blocks the human JMJD2A Tudor domain; O75164; AlphaScreen JMJD2A-Tudor / H3K4me3 peptide binding; Potency, µM (titrated, usually from 114 µM), without a hit: top-dose activity change, negative = inhibition, usual class: inhibitors; hit rate 4.4% among 390,000; note: % is set by controls: 0 for no effect and ±100 for the full control effect; nearly all actives have a fitted effect of over 50% in size
Target sequence (O75164 whole entry, looked up, the tested form may be a part): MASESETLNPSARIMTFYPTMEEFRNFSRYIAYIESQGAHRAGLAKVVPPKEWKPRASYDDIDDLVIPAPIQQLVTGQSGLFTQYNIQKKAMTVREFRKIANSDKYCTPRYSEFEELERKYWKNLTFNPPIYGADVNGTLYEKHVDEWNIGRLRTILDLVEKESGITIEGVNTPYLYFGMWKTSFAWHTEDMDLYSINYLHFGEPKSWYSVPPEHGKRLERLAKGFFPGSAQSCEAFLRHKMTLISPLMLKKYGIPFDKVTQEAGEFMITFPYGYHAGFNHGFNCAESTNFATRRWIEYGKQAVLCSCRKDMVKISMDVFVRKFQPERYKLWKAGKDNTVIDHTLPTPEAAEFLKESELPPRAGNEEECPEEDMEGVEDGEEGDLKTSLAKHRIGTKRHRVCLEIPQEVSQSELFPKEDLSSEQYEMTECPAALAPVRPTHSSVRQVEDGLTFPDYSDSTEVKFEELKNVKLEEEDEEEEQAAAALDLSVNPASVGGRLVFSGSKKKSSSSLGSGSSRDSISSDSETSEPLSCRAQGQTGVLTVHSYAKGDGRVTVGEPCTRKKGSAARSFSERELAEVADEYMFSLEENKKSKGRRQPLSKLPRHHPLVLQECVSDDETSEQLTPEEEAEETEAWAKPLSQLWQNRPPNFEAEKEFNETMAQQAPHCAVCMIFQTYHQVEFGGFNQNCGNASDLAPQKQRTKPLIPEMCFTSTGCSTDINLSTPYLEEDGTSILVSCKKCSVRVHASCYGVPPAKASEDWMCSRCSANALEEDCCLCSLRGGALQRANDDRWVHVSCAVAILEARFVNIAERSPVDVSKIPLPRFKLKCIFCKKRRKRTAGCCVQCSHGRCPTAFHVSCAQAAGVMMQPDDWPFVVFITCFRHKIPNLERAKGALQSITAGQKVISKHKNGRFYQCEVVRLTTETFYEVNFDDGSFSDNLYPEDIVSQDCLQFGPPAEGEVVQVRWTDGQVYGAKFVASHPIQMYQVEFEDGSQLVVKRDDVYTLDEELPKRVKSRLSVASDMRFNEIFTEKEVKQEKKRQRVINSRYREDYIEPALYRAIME
HP1b binding inh – blocks HP1-beta chromodomain binding to methylated histone tails. AlphaScreen HP1-beta / biotin-H3K9me3 peptide binding. hit rate 0.56% among 390,000. Potency, µM (titrated, usually from 114 µM), without a hit: at the top dose activity change, negative = inhibition, hits mostly inhibitors. P83916. AID 540317; note: nearly all actives have a fitted effect of over 70% in size
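Compound inhibition of the preformed complex between 50 nM HP1-beta and 50 nM biotinylated H3K9me3 peptide was read by AlphaScreen. Buffer was PBS pH 7.4 with 0.01% Tween-20. Incubations ran 30 min at room temperature, with 10 ug/mL donor/acceptor beads.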
Numbers without * were called inactive; i = inactive; ? = inconclusive; nt = not tested or not shown; ! = a repeat was not active; [ ] = remark or other dose. Hits are enriched below; roughly 9% of the tested compounds scored in any of these assays. Calls come from the whole dose curve; as a rule, active = well fitted curve in the direction sought with a large enough effect; inconclusive = small, poorly fitted or top-dose-only effect, or another doubt; inactive = no such curve, though single readings can be large; an effect the other way counts as inactive or inconclusive. Potency is the fitted concentration of half-maximal effect.

SMILES	G9a inh	12-LOX inh	PLK1 PBD block	BAZ2B block	JMJD2A Tudor	HP1b binding inh
CN1CCN(c2oc(-c3ccccc3F)nc2S(=O)(=O)c2ccc(Cl)cc2)CC1	nt	nt	-12.4%	35.5µM*	?	-35.5%
O=C(NCc1ccco1)C1CC(c2ccccc2O)=NO1 (stereo not drawn)	nt	?	-19.9%	79.4µM*	?	1.8%
C[C@@H](NC(=O)c1cccnc1)c1onc(-c2ccc(F)cc2)c1C(=O)O	nt	17.8µM*	nt	nt	nt	nt
CC(=O)Nc1ccc(SCC(=O)c2ccc(Br)s2)cc1	22.4µM*	?	4.74µM*	50.1µM*	?	?
CC(C)(C)C1CCC2(CC1)SCC(=O)N2c1ccccc1 (stereo not drawn)	21.0%	-0.1%	0.1%	-27.8%[57.1 µM]	-5.8%	25.4%
Cc1cccc(-n2c(Cc3ccccc3)nnc2SCc2ccc([N+](=O)[O-])cc2)c1	-16.3%[59 µM]	-27.7%	-12.8%	-36.5%	?	?
COC(=O)C1=C(C)NC(=O)NC1c1cn(-c2ccccc2)nc1-c1cccs1 (stereo not drawn)	-25.4%[12.7 µM]	29.7%	-1.5%	-5.7%	-4.1%	10.1%
COc1ccc(CNC(=O)Cn2nc3n(c2=O)CCCCC3)cc1	nt	65.3%	nt	nt	nt	nt
Cc1ccc(S(=O)(=O)N2CC(=NO)C2)cc1	44.7µM*	?	0.1%	-3.8%	-6.2%	35.8%
COc1ccc(N2CCN(C(=O)Cc3ccc(S(=O)(=O)N4CCOCC4)s3)CC2)cc1	44.7µM*	-13.5%	?	39.8µM*	44.7µM*	50.1µM*
CC(C)c1ccc(NC(=O)C2CCN(c3ncnc4c3nc3n4CCCCC3)CC2)cc1	-14.5%	-3.6%	29.9µM*	-16.7%	?	-7.9%
COCCn1c(SCC(=O)c2ccc3c(c2)OCCO3)nnc1C(C)C	17.8µM*	?	0.0%	0.5%	79.4µM*	-8.1%
Cc1ccccc1-c1csc(C(C)(O)c2ccccc2)n1 (stereo not drawn)	nt	?	-0.6%	nt	nt	nt
O=[N+]([O-])c1ccccc1/C=N/N1CCN(c2ccncc2S(=O)(=O)N2CCCCC2)CC1	?	-12.5%	-5.0%	31.6µM*	35.5µM*	?
CCOc1ccc(NC(=O)CCc2c(C)nc3cc(-c4ccc(Cl)cc4)nn3c2C)cc1	0.708µM*	-8.7%	nt	-19.5%	-12.8%	18.6%
CC(=O)Nc1sc(N/N=C\c2ccccc2Cl)nc1-c1cccs1	-21.7%[59 µM]	-28.4%	-5.7%	14.5%	?	-3.2%
COc1cccc(C(=O)N2CCC(c3nn(-c4ccc(Cl)cc4)c(=O)[nH]3)CC2)c1	nt	35.5µM*	nt	nt	nt	nt
O=C(NC1CCS(=O)(=O)C1)c1cccc(S(=O)(=O)N2CCCCCC2)c1 (stereo not drawn)	22.3%	-0.3%	7.9%	3.5%	4.8%	14.6%
CC1(C)CC(NC(=O)c2ccccc2Cl)CC(C)(C)N1	-2.5%[59 µM]	9.7%	-0.8%	nt	-10.2%	33.6%
COc1ccc(CC(=O)NCC2CCCN(Cc3ccc(SC)cc3)C2)cc1 (stereo not drawn)	nt	?	-7.5%	-2.9%	-5.1%	20.1%
Cc1nn(CCO)c2ncc(C(=O)c3cc(F)ccc3O)cc12	50.1µM*	-18.8%	2.2%	3.9%	10.9%	13.5%
COc1cccc(Oc2cc(NN3CCCCC3)c([N+](=O)[O-])cc2[N+](=O)[O-])c1OC	39.8µM*	?	-8.2%	8.91µM*	?	-26.6%
CN1c2ccc(Cl)cc2C(=O)NC1c1ccc([N+](=O)[O-])s1 (stereo not drawn)	-12.2%[59 µM]	-4.6%	-0.7%	-32.0%	-27.2%	-3.9%
N.N.O=C(O)C1(C(=O)O)CCC1.[Pt]	0.631µM*	nt	nt	nt	nt	nt
O=C1c2ccccc2-c2onc3ccc(NCc4ccco4)c1c23	i	nt	3.36µM*	111.9%	?	i
SMILES	G9a inh	12-LOX inh	PLK1 PBD block	BAZ2B block	JMJD2A Tudor	HP1b binding inh
O=C(Nc1ccccc1)c1cccnc1N1CCOCC1	36.9%[59 µM]	-55.3%	-5.4%	-4.8%	?	-7.2%
COc1cc(/C=N/NC(=O)c2ccc3ccccc3c2)ccc1Oc1ccc([N+](=O)[O-])cn1	1.78µM*	?	-11.4%	-32.0%	25.1µM*	11.9%
COc1cc(NC(=O)c2ccc(C)cc2C)ccc1NC(=O)c1cccs1	7.4%	-10.6%	-2.3%	3.2%	-7.4%	34.9%
O=c1[nH]c(=S)[nH]nc1Cc1ccc(Cl)c(Cl)c1	50.1µM*	6.31µM*	-20.0%	16.2%	-9.1%	30.8%
Cc1ccc2c(c1)nnn2C1CCN(CC(=O)c2ccc(Cl)cc2)CC1	44.7µM*	?	-17.3%	-18.7%	-15.2%	12.9%
C=C(C)COc1ccc2c(=O)c(Oc3ccc(C(=O)OC)cc3)c(C)oc2c1	nt	8.6%	nt	nt	nt	nt
Cc1ncc(CO)c2c1Oc1nc(-c3ccccc3)nc(SCC(=O)N3CCCCC3)c1C2	39.8µM*	?	-29.7%	-23.4%	?	-3.6%
COc1ccc(-c2cc(C(F)(F)F)c(C#N)c(=O)[nH]2)cc1	23.5%	-0.7%	-4.9%	5.3%	21.8%	-11.1%
CCC(=O)OC1CCC2C3CCc4cc(O)ccc4C3CC[C@]12C (stereo partly drawn)	-5.8%[2.33 µM]	nt	nt	nt	nt	nt
CCCCCC(=O)N/N=C/c1cc(Br)c(O)c(OC)c1	50.1µM*	10.6%	-9.2%	-31.9%	-7.1%	11.3%
COc1ccc(-c2csc3ncnc(Nc4ccccc4)c23)cc1	12.9%[59 µM]	-19.6%	nt	-0.9%	4.6%	77.0%
O=C(NC(=S)Nc1ccc(Oc2ccccc2)cc1)c1ccc(Cl)cc1	?	?	-3.3%	?	-26.2%	-14.5%
COc1ccc(N2CCN(C(=O)c3nc(-c4ccc(Cl)cc4)n4c3CCCCC4)CC2)cc1	11.2µM*	-26.2%	nt	44.7µM*	35.5µM*	?
Brc1ccccc1OCCCN1CCCC1	nt	?	2.5%	?	10µM*	?
Cc1ccc(Nc2nc(N3CCOCC3)nc(N3CCOCC3)n2)cc1	nt	4.1%	0.3%	2.3%	-14.1%	20.3%
COc1cc(NC(=O)CSc2ccc(-c3ccco3)nn2)cc(OC)c1	?	-5.7%	-18.4%	-38.5%	-31.6%	28.7%
N#Cc1c(NC(=O)Cn2nc(C(F)(F)F)c3c2CCCC3)sc2c1CCC2	2.82µM*	?	2.99µM*	79.4µM*	?	31.6µM*
CC(C)N(C(=O)[C@H]1C[C@H](CC(=O)NCc2ccco2)C(=O)N2CCc3c([nH]c4cc(-c5ccco5)ccc34)[C@]12C)C(C)C	nt	-11.6%	-26.5%	nt	56.2µM*	?
COc1ccccc1OCCC(=O)NCc1ccc2c(c1)OCO2	-32.0%	4.2%	29.9µM*	-3.7%	35.5µM*	-26.2%
C=CCNC(=O)CN1CCN(C(c2ccccc2)c2ccccc2)CC1	11.2µM*	?	-5.0%	50.1µM*	20µM*	?
O=C(NCc1ccccn1)c1cc2n(n1)C(C(F)(F)F)CC(c1ccco1)N2 (stereo not drawn)	?	-21.9%	-3.8%	12.9%	-6.3%	40.0%
CC(=O)OCC(=O)Nc1ccc([N+](=O)[O-])cc1Cl	15.6%[12.7 µM]	-10.8%	-12.2%	-4.1%	-20.3%	26.9%

Screens as filed in PubChem BioAssay.
